The supplement of paper PMC12632987

B1: uchl1_122_7446 (protein)
chain: MLTVEVLVSSSLSERVLEILEEYAAALLDNLEVEREEVSPGTRLLTFTGELKDVSEDEIRAIREEALARLAELQDLTPNEKVSFGNALRRIERQVMAARR
B2: uchl1_122_7453 (protein)
chain: TETVEVVGRRRDVEILAAVIREVFAAAGWTAEVTIEELSPTTARLVVTVTLPPASDEAVDALVAALEAAFREAVEKEGISRAFAGIAYTRVARAVRRAAA
B3: uchl1_143_7464 (protein)
chain: GSAPRPVIHLERTLSADTTLEEVEALVREAAELSVETGAPVVLTFTVSGDPNHRLRAHTMLRRAARRVIQELADRIPELRVLLRDEKTGKTQLIAHFDNR
B4: uchl1_143_7466 (protein)
chain: GPAPVPVLRVERTWTADTTLEEVLALLREAAERAIKEGKDLEVIFTVSPDPNHRLRANTLARRAGKEITQELGKRIRRLRVLLRDAETGKVDLIYEHDGR
B5: uchl1_143_7467 (protein)
chain: GPAAEPVLEVTIRVTRDTTPEELRARLLAAIDEAIAAGKALKITIEIPPDANLRVMVNTVAKRVAREVAKARGAELKRLVILGRDSATGKEQVLAEVVNP
B6: uchl1_143_7460 (protein)
chain: GAAPLPVLRTTIEVSEEDTPEEIYARIKAAIEEAIAAGKAAEVTIVVPPNPNVRVMVNNVAKRAARDVAKEYAGKVKEIRIYLEDRETGKRQLVAEVVNP
B7: uchl1_143_7457 (protein)
chain: GPEVVPVRRVEITVTRADTPEEIEARLLAAVREAAAAGEALLITITVEGDANLRVMVGNVAKRVARRAAREYGDTLPSLRIIARDAETGKEQLLAEVDNR
B8: uchl1_143_7456 (protein)
chain: PPAPVPVHRVTIEVTREDTPEEIRARLEAAVAEAAAAGAALEITVVVTSDPNVRVMANTVARRVAREAARRYRDTLPSLRIVLRDRETGKEQLIAEADFR
B9: uchl1_143_7465 (protein)
chain: GSMHMETLTVERTMTEDTTLEEVYALLEEAAKKAIAEGKDLVVIFTVSSDPNHRLRANTLARRAARRIIQEYGKEIRRLEVLLRDAETGKVDLIALHDGR
B10: uchl1_143_7461 (protein)
chain: ALEPLPVQKTTIEVSESDTPEEIYERIKAAIEAAIAAGKAAEVTIVVPPDPNVRVMVNNVAKRAAREVAQEHADKVKRITINLTDKETGKTEVVAEVVRP
B11: uchl1_143_7459 (protein)
chain: GSPEEEVEVIEVTIEPTDTPEQIREKITKALKEAVELEKDTRIVITVPPDPNLKLMVNTVARRELKKIAQEYPEKTKTITVEARDAETGKVDLLAEYVKE
B12: uchl1_122_7448 (protein)
chain: TVTVEVVGRREDIELIAAVIREVFAAAGIEVDVEIEELSPTTARLVVTIRAPPMTDAQVDATIAALAAAMARLVEEAGISRALAGIAFTRVERALRRAAA
B13: uchl1_122_7442 (protein)
chain: MLTIEVDVASSVSERTLEILKEYAEELLEDAEFSVEKKSPGTKLLTIKGKLKDVSDDEILEIENKALERAGKDQSITPNERVSFGNALRKIARQVARARA
B14: uchl1_122_7439 (protein)
chain: MLTIEVDVTSSLSPEGLAILREYASELLDNPEFEEELVSPGTLRLTFTGELKDLTPEQIREIANRALARAGADQSLTPNERVSLGNAIRRIARQVARARA
B15: uchl1_122_7447 (protein)
chain: TVTVEVVGRRADIEAIAAVIRAVFAAAGIKVDVEIEELSPTTAKLTVTITVPPVTDEQVDATIAALAAAMAALVEAEGISRALAGIAFTRVERALRRAAA
B16: uchl1_122_7451 (protein)
chain: SETVEVVGRRRDIELIAEAIKEVFEKFGVKVEVEIEELSPTTAKLTVTITVPPISDEELEALLAALEEAMRRLVEEEGVPRATAGLAYSRTARAVKRAAA
B17: uchl1_143_7468 (protein)
chain: GPAVEPVETVTITVTPDTTPEELRARLLAAIDAALAAGKALTITIVVPPDANLRVMANTVAKRVAREVARAHGDRLRRLTIRARDAATGKTQLLAEVVNP
B18: uchl1_122_7444 (protein)
chain: MLTVEVLVSSSLSEEVLEILEEYASKLLEDLEVEKKKVSPGTILITFTGELKDVSEEEIREIREEALERLSKLQNLTPNEKVSFGNALRRIERQVMQAKK
B19: uchl1_122_7441 (protein)
chain: MVTIEVEVSSSLSPEALAILAEAAAELLEDARVEVRELSPSTLLITITGRLKDLSPEEIREIENRALERLGRDQSLTPNQRVSAGNALRRLARQYARAKA
B20: uchl1_122_7452 (protein)
chain: TETVEVVGRRKDIELIAAAIREVAAAAGWTADVEIEELSENTAKLTVTVTLPPVSDAAVDAAEAALEAAMRRLVEEEGLSRAFVGIATTRVIRAIRRAAA
B21: uchl1_143_7458 (protein)
chain: GLEAIPVLEVHLRVTPADTPEEIRARLMAAIEEAAAAGKALRIVITVEGDANLRVMVGNVAKRVAREAARRYGATLPSLTIVARDAETGREQLLAEADFR
B22: uchl1_122_7450 (protein)
chain: SETVEVVGRREALEAIAAAIREVLAAFGAEVEVRIEELSPNTARLTVTIRLPPISDARLAELLEALEAAMRRLVEERGVPAATAGLAYSRVARAIRRAAA
B23: uchl1_143_7469 (protein)
chain: APEPIEHIEVTIEVAETDTFEEIHARISAAIDAAIALGRRTELTIRLVVPTTASANLRVMVNTAARRALREHADHLEDASISGEQRPGKAVLVIRVLTKA
B24: uchl1_143_7454 (protein)
chain: GMVHMEVEVIHIEVSEEDTPEEIREKIMEAMKKAVEKGKAIRIIITVPPDANKRLMVNTTARRAAREFAQEYKDKLKYLEIYARDKETGKEDLIAEIINP
B25: uchl1_122_7445 (protein)
chain: MLTVEVLVSSSMSPEVLAILEEYASRLLDDLEVEREKVSPGTVLLTFRGRLKDVSEEEIRAIREEALARLAKLQDLTPNEKVSFGNALRRIERQVMRARR
B26: uchl1_122_7449 (protein)
chain: TETVEVVGRRADVEAIAATIRAVFASHGLTVDTTITELSPTTARLTVTVTLPPISDAQVAALEAALEAAMAALVEREGISRAFAGIATTRVIRAVRRAAA
B27: uchl1_122_7440 (protein)
chain: MITIEIEVSSSLSEKGLEILAEAAKKLLDNAKIEVKEKSPSTKLITITGELKDLSEEEILEIENEALEEAGKDQSLTPNQRVSFGNALRRLAIQYAKAKA
B28: uchl1_122_7443 (protein)
chain: MLTIEVKVSSSLSERTLEILKKYAEKLLENPKFEVKELSPGTKLLTITGELKDVSDEEILEIRNEALEEAGKDQSITPNERVSFGNALRTISRQVARALA
B29: uchl1_143_7463 (protein)
chain: EEVELEVIHIEVTLTEDTTLEEVRALVEEAARLSIETGKHVVLTATVSNDPNHRLRANTMLRRAAREVIQERGAEIPKLVILLRDAETGKEDVIAEFDNR
B30: uchl1_143_7462 (protein)
chain: GAPALPVLRTTIEVTREDTPEEIHARIVAAIREAIAAGKAAEVTIVVPPDPNVRVMVNNVAKRAAREVAQEHADAVKRITIRLRDRETGRTQLVALVERP
B31: uchl1_143_7455 (protein)
chain: GHHMLEVEKIEIEVEETDTPEEIKKKIMEAMKKAVAKGKAIEIIITVPPDANFRLMVNTVAKRAAREFAKEYKDKLKYLKIYARDKETGKEDLIAEIVNP
B32: uchl1_143_7470 (protein)
chain: GRPTPPTLTVNLTFDETTTPEEIRAALNAAIDEAAAAGKNLTITITVPADSNKRLMVTTVARRVAREAAKRYRDKLPELRILATDAATGKTQLIAEYVNE

Target: UCHL1, P09936
Assay: median log2 fold change of GCK-ALFA target abundance (FLAG IP / Myc IP barcode read proportion) (log2 ratio); each designed protein is fused to an ALFA-tag nanobody in HEK293 cells to bring the named protein to FLAG-tagged glucokinase (GCK); Myc marks an untargeted standard; higher = target protein stabilised (more abundant)
Conditions: target protein: 3xFLAG-MCP-GCK-ALFA reporter; HEK293 landing pad (RPLP)
How it was run: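 Binders fused to an ALFA nanobody were recombined as a library into HEK293 landing-pad cells, which were induced with 2 μg mL^−1 doxycycline and then transfected to express a FLAG-tagged target and a Myc-tagged standard. After 48 h, circular RNA barcodes recovered by anti-FLAG and anti-Myc immunoprecipitation of lysates were reverse transcribed, amplified and sequenced. Each binder's target abundance is the median log2 ratio of FLAG to Myc barcode read proportions, from barcodes present at ≥10^−7 in both replicates, binders carrying ≥3 barcodes per replicate, a 10^−6 pseudocount and pooled replicates.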

Chain of UCHL1, P09936 (P09936 whole entry, looked up, the tested form may be a part): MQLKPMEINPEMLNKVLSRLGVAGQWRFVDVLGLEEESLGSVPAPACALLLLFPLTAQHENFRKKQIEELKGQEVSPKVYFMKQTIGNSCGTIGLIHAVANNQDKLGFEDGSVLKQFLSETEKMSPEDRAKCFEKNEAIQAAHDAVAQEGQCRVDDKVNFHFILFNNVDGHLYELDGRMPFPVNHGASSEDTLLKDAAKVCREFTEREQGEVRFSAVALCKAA

Binder | median log2 fold change
B1 | -0.238
B2 | -0.0277
B3 | 0.163
B4 | 0.0958
B5 | -0.119
B6 | 0.0504
B7 | 0.225
B8 | 0.0928
B9 | 0.138
B10 | 0.242
B11 | 0.347
B12 | 0.0437
B13 | 0.271
B14 | 0.0949
B15 | -0.15
B16 | -0.77

Binder | median log2 fold change
B17 | 0.11
B18 | 0.0563
B19 | 0.185
B20 | 0.163
B21 | 0.147
B22 | 0.143
B23 | 0.139
B24 | -0.0697
B25 | -0.026
B26 | 0.184
B27 | 0.144
B28 | 0.153
B29 | 0.184
B30 | 0.133
B31 | 0.157
B32 | 0.272
